Source: PubChem BioAssay (NCATS)
Records with an inconclusive call do not appear. The source made the active and inactive calls. Calls follow the shape of the dose curve; as a rule, active = well fitted cell-killing curve with a large enough effect; inconclusive = small, poorly fitted or top-dose-only effect, or effect the other way; inactive = no such curve, though single readings can be large or run the other way.

Assays:
[1] = Viability qHTS for spleen associated tyrosine kinase inhibitor (SYKi) naive MV4-11 cells (AID 1963823); conditions: MV4-11 AML viability, CellTiter-Glo luminescence, 72 h; series mostly up to 45 µM; also: nearly all actives have a fitted effect of over 40% in size
Procedure, shortened: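 Cells: MV4-11, SYK inhibitor naive, 500 per well. Treatment: library compounds, 72 hr, 37 C, 5% CO2. Read-out: CellTiter-Glo luminescence after 10 min RT.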

[2] = Viability qHTS for spleen associated tyrosine kinase inhibitor (SYKi) drug resistant MV4-11 cells (AID 1963824); conditions: SYKi-resistant MV4-11 viability, CellTiter-Glo, 72 h; series mostly up to 45 µM; also: nearly all actives have a fitted effect of over 35% in size
Procedure, shortened: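 SYK inhibitor-resistant MV4-11 AML cells, 500 per well, added to predispensed compounds and incubated 72 hr at 37 C, 5% CO2. Viability measured by CellTiter-Glo luminescence after 10 min at room temperature.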
Potency is read from the fitted curve at half-maximal effect.

| SMILES | Potency [1] | Potency [2] | viability (% of control) [1] | viability, % of control [2] |
| --- | --- | --- | --- | --- |
| CC(C)C(N)C(=O)OCCOCn1cnc2c(=O)[nH]c(N)nc21 (centres undefined) | inactive | inactive |  |  |
| C=C1CCC2C(C)(C(=O)O)CCCC2(C)C1CC/C(=C\CO)CO (centres undefined) | inactive | inactive |  |  |
| O=C(CC(c1ccccc1)c1ccccc1)N1CCN(C(c2ccccc2)c2ccccc2)CC1 | 13 µM (active) | 10.3 µM (active) |  |  |
| CC1(C)CC[C@]2(C(=O)O[C@@H]3O[C@H](CO)[C@@H](O)[C@H](O)[C@H]3O)CC[C@]3(C)C(=CCC4[C@@]5(C)CC[C@H](OC6OC(C(=O)O)C(OC7OC(CO)C(O)C(O)C7O)C(O)C6O)C(C)(C)C5CC[C@]43C)C2C1 (some centres undefined) |  |  | 86.6% [at 9.25 µM] (inactive) | 91.6% [at 9.25 µM] (inactive) |
| CNc1nc(NCc2ccc(NS(C)(=O)=O)cc2Cl)cc(-c2ccccn2)n1 | 20.6 µM (active) | 23.1 µM (active) |  |  |
| CCN1CCN(c2ccc(Nc3ccc(-c4ccc(C(N)=O)cc4)n4ncnc34)cc2)CC1 | 0.517 µM (active) | 0.651 µM (active) |  |  |
| CC1=C2C[C@H]3O[C@@]3(C)CCC3O[C@@]3(C)C[C@@]2(O)OC1=O (some centres undefined) | inactive | inactive |  |  |
| O=C(O)c1cc(O[C@@H]2O[C@H](CO)[C@@H](O)[C@H](O)[C@H]2O)ccc1O | inactive | inactive |  |  |
| C=C1CCC2[C@](C)(CCC[C@@]2(C)C=O)[C@H]1CC/C(C)=C/CO (some centres undefined) | 20.6 µM (active) | 20.6 µM (active) |  |  |
| O=C(OC[C@H]1O[C@H](O[C@H]2CO[C@H](CO)[C@@H](O)[C@@H]2O)[C@H](O)[C@@H](O)[C@H]1O)c1ccccc1 | inactive | inactive |  |  |
| CC(C)=CCC/C(C)=C/Cc1ccc(O)c(C2OC(=O)c3cc(C(=O)O)cc(O)c32)c1O (centres undefined) | inactive | inactive |  |  |
| O=S(=O)(NC1CCNCC1)c1cc(S(=O)(=O)c2ccccc2)ccc1C(F)(F)F | inactive | inactive |  |  |
| Cc1ccc(NC(=O)c2cccc(C(C)(C)C#N)c2)cc1Nc1ccc2ncn(C)c(=O)c2c1 | 1.18 µM (active) | 1.48 µM (active) |  |  |
| C[C@@H]1CN(CCCn2c3ccccc3c3ccccc32)C[C@H](C)N1 | 23.7 µM (active) | 26.6 µM (active) |  |  |
| CCCC(NC(=O)/C(C#N)=C/c1cccc(Br)n1)c1ccccc1 (centres undefined) | 13 µM (active) | 9.2 µM (active) |  |  |
| CC[N+]1(C/C2=C/CCCCCC2)CCC(NC(=O)C2c3cc(Cl)ccc3Oc3ccc(Cl)cc32)CC1 (centres undefined) | 6.51 µM (active) | 3.66 µM (active) |  |  |
| COC1OC(O)C2(CCC3(O2)C(C)CC2OC(=O)C4(C)CCCC3(C)C24)C1O (centres undefined) | inactive | inactive |  |  |
| C[C@H]1CC[C@@]2(OC1)O[C@H]1CC3C4CC[C@H]5C[C@@H](O)[C@H](O)C[C@]5(C)C4=CC(=O)[C@]3(C)[C@H]1[C@@H]2C (some centres undefined) | inactive | inactive |  |  |
| C=C1CN(Cc2ccc(C(=O)Nc3ccccc3N)cc2)C(=O)c2ccccc21 | 0.651 µM (active) | 0.517 µM (active) |  |  |
| COC(=O)CC[C@H](NC(=O)[C@H](CC(C)C)NC(=O)OCc1ccccc1)C(=O)N[C@@H](Cc1cnc[nH]1)C(=O)N[C@@H](CC(=O)OC)C(=O)CF |  |  | 80.3% [at 9.25 µM] (inactive) | 91.2% [at 9.25 µM] (inactive) |
| CC1=CC(=O)C[C@H]2[C@@H]1CC[C@@H](C)[C@]21CO[C@H](c2ccoc2)C1=O | inactive | inactive |  |  |
| CC1C(OC(=O)c2ccccc2)C(O)C2C(C(=O)O)=COC(OC3OC(CO)C(O)C(O)C3O)C12 (centres undefined) | inactive | inactive |  |  |
| CC1(CO)CC(O)C2(C)CCC3(C)C(=CCC4C5(C=O)CCC(OC6OC(C(=O)O)C(O)C(O)C6OC6OC(C(=O)O)C(O)C(O)C6O)C(C)(C)C5CCC43C)C2C1 (centres undefined) |  |  | 87.7% [at 9.25 µM] (inactive) | 98.3% [at 9.25 µM] (inactive) |
| O=C(Nc1ccccc1-c1cn2c(CN3CCNCC3)csc2n1)c1ccc2ccccc2n1 | 10.3 µM (active) | 20.6 µM (active) |  |  |
| Cc1nc2ccc(CN(C)c3ccc(C(=O)NC(CCC(=O)O)C(=O)O)s3)cc2c(=O)[nH]1 (centres undefined) | 0.0065 µM (active) | 0.0073 µM (active) |  |  |
| C/C=C1/[C@H](O[C@@H]2O[C@H](CO)[C@@H](O)[C@H](O)[C@H]2O)OC=C(C(=O)OC)[C@H]1CC(=O)OCCc1ccc(O)c(O)c1 | inactive | inactive |  |  |
| C/C=C(/COC(=O)/C(C)=C/C)C(=O)OC(CC)c1ccc(OC)c(OC)c1 (centres undefined) | inactive | inactive |  |  |
